{"source": "PubChem BioAssay (NCATS)", "note": "Inconclusive results are not listed. A call without a number means that no potency is given here. Calls of active or inactive are those of the source. Calls follow the shape of the dose curve; as a rule, active = well fitted inhibition curve with a large enough effect; inconclusive = small, poorly fitted or top-dose-only effect; inactive = no such curve, though single readings can be large or run the other way."}
{"molecular_target": "Retinaldehyde dehydrogenase 3 (Homo sapiens) (UniProt P47895)", "assay": "qHTS for Inhibitors of the Aldehyde Dehydrogenase Family (ALDH1A3) Primary screen (AID 2061315)", "conditions": "ALDH inhibition qHTS; series mostly up to 56 µM"}
{"smiles": "C[C@]12CC[C@@H]3c4ccc(OC(=O)c5ccccc5)cc4CC[C@H]3[C@@H]1CC[C@@H]2O", "Potency": "inactive"}
{"smiles": "C[C@@H]1C(=O)O[C@H]2CC34[C@H]5C[C@@H](C(C)(C)C)C36[C@@H](OC(=O)[C@@H]6O)OC4(C(=O)O5)[C@]21O", "note": "(stereo not given in full)", "Potency": "inactive"}
{"smiles": "CC[C@H]1CN(c2nc(N)c(C(N)=O)nc2Cl)CCN1C1CCN(Cc2ccc(Cl)cc2)CC1", "Potency": "inactive"}
{"smiles": "Cc1ccc(C(=O)C(C)CN2CCCCC2)cc1", "note": "(stereo not given)", "Potency": "inactive"}
{"smiles": "COc1cnc(-n2cnc(C)n2)c2[nH]cc(C(=O)C(=O)N3CCN(C(=O)c4ccccc4)CC3)c12", "Potency": "inactive"}
{"smiles": "O=C(Nc1ccc(-n2nc(C(F)(F)F)cc2C(F)(F)F)cc1)c1ccncc1F", "Potency": "inactive"}
{"smiles": "CCCCNc1ccc(-c2ccc(CN3CCOCC3)cn2)c(NC2CCC(O)CC2)c1", "note": "(stereo not given)", "Potency": "inactive"}
{"smiles": "Cc1cc(C)c(S(=O)(=O)n2cc(C)cc2C)c(C)c1", "Potency": "inactive"}
{"smiles": "COc1ccc(C(=O)N(CCC(C)C)Cc2nc(C)c(C)n2Cc2ccccc2C)c(OC)c1", "Potency": "inactive"}
{"smiles": "CN1CC2CN(c3ccc4oc5ccccc5c(=O)c4c3)CC2C1", "note": "(stereo not given)", "Potency": "inactive"}
{"smiles": "O=C(Nc1cc(-c2ccccc2)nn1-c1ccccc1)c1ccc([N+](=O)[O-])cc1", "Potency": "inactive"}
{"smiles": "COc1ccc(Cl)cc1[C@@]1(F)C(=O)Nc2cc(C(F)(F)F)ccc21", "Potency": "inactive"}
{"smiles": "CC(=O)O[C@]1(C(C)=O)CC[C@H]2[C@@H]3CCC4=CC(=O)CCC4=C3[C@@H](c3ccc(N(C)C)cc3)C[C@@]21C", "Potency": "inactive"}
{"smiles": "O=C(CNC(=O)c1cccc(C(F)(F)F)c1)N[C@@H]1CCN(Cc2ccc(Cl)cc2)C1", "Potency": "inactive"}
{"smiles": "CCOC(=O)N1CCC(NCCNC(=O)c2ccccc2C)CC1", "Potency": "inactive"}
{"smiles": "FC(F)(F)c1nnc2c(Sc3ccccc3)nc3ccc(Cl)cc3n12", "Potency": "inactive"}
{"smiles": "O=C(N[C@H](Cc1cscn1)C(=O)N[C@@H](CC1CCCCC1)[C@@H](O)[C@@H](O)C1CC1)c1nc2ccccc2[nH]1", "Potency": "inactive"}
{"smiles": "CN1CCOC(c2ccccc2)c2ccccc2C1", "note": "(stereo not given)", "Potency": "inactive"}
{"smiles": "Cc1ccc2nc(N)[nH]c(=O)c2c1Sc1ccncc1", "Potency": "inactive"}
{"smiles": "COc1c(C)cnc(Cn2cc(C#CCC(C)(C)O)c3c(Cl)nc(N)nc32)c1C", "Potency": "inactive"}
{"smiles": "CCCN1CCC[C@@H](c2cccc(S(C)(=O)=O)c2)C1", "Potency": "inactive"}
{"smiles": "O=C(NCCCn1ccnc1)c1cc(-c2ccco2)on1", "Potency": "inactive"}
{"smiles": "Cc1nc(C)c(-c2ccc(C3CCC(CC(=O)O)CC3)cc2)nc1C(N)=O", "note": "(stereo not given)", "Potency": "inactive"}
{"smiles": "Cc1cc(OCCN2CCOCC2)nn1-c1ccc2ccccc2c1", "Potency": "inactive"}
{"smiles": "CCCCOc1cc(C(=O)OCCN(CC)CC)ccc1N", "Potency": "inactive"}
{"smiles": "O=c1cc(OCc2ccc(F)cc2)ccn1-c1ccc(OCCN2CCCC2)cc1", "Potency": "inactive"}
{"smiles": "COc1ccc(N2CCN(CCCNC(=O)Cn3c(=O)c4cccn4c4c(C)ccnc43)CC2)cc1", "Potency": "inactive"}
{"smiles": "Cc1cc(C(=O)Cn2cc(C#N)ccc2=O)c(C)n1Cc1ccccc1", "Potency": "inactive"}
{"smiles": "CCn1c(=O)n([C@H]2CCCN(c3nccc(-c4cc5ccccc5o4)n3)C2)c2ccccc21", "Potency": "inactive"}
{"smiles": "OC1CCC(Nc2nc(-c3ccccc3)nc3[nH]ccc23)CC1", "note": "(stereo not given)", "Potency": "inactive"}
{"smiles": "CN(C1CCc2c(c3ccccc3n2CC(=O)O)C1)S(=O)(=O)c1ccc(F)cc1", "note": "(stereo not given)", "Potency": "inactive"}
{"smiles": "CC(C)(C#N)c1ccc(N2C(=O)OCc3cnc4ccc(-c5cnc6ccccc6c5)cc4c32)cc1", "Potency": "inactive"}
{"smiles": "CCn1c2ccccc2c2cc(CNC)ccc21", "Potency": "inactive"}
{"smiles": "O=C(O)Cn1nnc(-c2ccc(CN(CCCCOc3ccc(CN4CCCC4)cc3)CCc3ccccc3)cc2)n1", "Potency": "inactive"}
{"smiles": "Cn1c(SCC(=O)N2CCC[C@H]2C(=O)Nc2ccccc2-c2ccccc2)nc2ccccc21", "Potency": "inactive"}
{"smiles": "O=C(Nc1cccnn1)N1CCN(c2nccc(-c3ccc(F)c(F)c3)n2)CC1", "Potency": "inactive"}
{"smiles": "CN(C)CCCOc1nn(Cc2ccccc2)c2ccccc12", "Potency": "inactive"}
{"smiles": "CC1(C)[C@H]2C[C@H](C/C=C\\CCCC(=O)O)[C@@H](NC(=O)c3csc4ccc(O)cc34)[C@@H]1C2", "Potency": "inactive"}
{"smiles": "C=CCCN1CCC2(CC1)CN(C(=O)c1c(F)cccc1F)c1ccc(Cl)cc12", "Potency": "inactive"}
{"smiles": "CCCCOC(=O)NC(=O)C1c2ccccc2Oc2ccccc21", "Potency": "inactive"}
